In PubChem BioAssay AID493000 (Johns Hopkins Ion Channel Center, 2010):
In all, about 1,900 compounds went through this assay and about 390 (21%) were called active. No rule for the calls is given here. The list is a sample of the results.

Experiment: nonspecific enhancement of M3R calcium signal without RGS4 – HEK293 M3R, non-induced cells, counter-screen for RGS4 inhibitor project, confirmation (AID 493000);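 also: RGS4 induction absent so cells express M3R without RGS4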;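 as to activity (percent): higher means more calcium signal and flags a non-specific hit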
Settings: carbachol calcium Fluo-4, at 10 µM, submaximal (EC20) carbachol stimulus; active compounds read high, buffer wells 0%, carbachol control wells 100%

Row | SMILES | activity (percent)
1 | O=C(/C=C/Sc1ncn[nH]1)c1ccc(Cl)cc1 | 32.5% (active)
2 | COc1ccc(NCc2nnc(SCc3ccccc3)n2-c2ccc(OC)cc2)cc1 | inactive
3 | O=C(CCN1CCc2ccccc2C(O)(c2ccccc2)C1)c1ccc2c(c1)OCCO2 (stereo not drawn) | 34.5% (active)
4 | COc1ccc(/C=C/C(=O)c2ccc(OC)cc2O)cc1 | inactive
5 | COc1ccc(/C(O)=C2/C(=O)C(=O)N(c3nc(C)c(C)s3)C2c2ccco2)cc1 (stereo not drawn) | inactive
6 | CNc1nc(Nc2ccc(C)c(Cl)c2)nc(N)c1[N+](=O)[O-] | inactive
7 | O=C(/C=C/c1ccc(Cl)c([N+](=O)[O-])c1)c1ccc(O)cc1 | 43.5% (active)
8 | C=C(C)C(=O)O[C@H]1C/C(C)=C\C(=O)/C=C(\C)[C@H](O)[C@@H]2OC(=O)C(=C)[C@@H]21 | inactive
9 | O=C(NCCCc1ccccc1)C1CCC(CNc2c(N3CCCCC3)c(=O)c2=O)CC1 (stereo not drawn) | inactive
10 | Cc1ccc(NC(=O)c2c(NC(=O)CCC(=O)O)sc3c2CCCCC3)cc1 | inactive
11 | Oc1ccc(-c2[nH]ncc2-c2nc3ccccc3s2)c(O)c1 | inactive
12 | COCCCNC(=S)N(CCN(C)C)Cc1cc2cc3c(cc2[nH]c1=O)OCCO3 | inactive
13 | O=C(N/N=C/c1ccccc1O)/C(=C/c1ccccc1)CCO | inactive
14 | C[C@H](NC(=O)c1nc[nH]c1C(=O)NCC(=O)OC(C)(C)C)c1ccccc1 | inactive
15 | O=C1Nc2ccc(Br)cc2/C1=N/N=C/C1=C(N2CCOCC2)C(=C\c2ccccc2)/CC1 | 31.5% (active)
16 | Cc1ccc(Nc2nc(N)nc(CSc3nnc(C)s3)n2)cc1 | inactive
17 | Oc1ccc(/C=N/Nc2ccc(C(F)(F)F)cn2)cc1O | 34.5% (active)
18 | Cc1ccc(C)c(Cn2nnc3c(=O)[nH]c(C(=O)Nc4ccc(F)cc4)nc32)c1 | 45.5% (active)
19 | CC(=O)Nc1ccc(S(=O)(=O)Nc2nc(-c3ccc(C(C)(C)C)cc3)cs2)cc1 | 51% (active)
20 | S=c1[nH]nc(-c2cccnc2)n1/N=C/C(Cl)=C\c1ccccc1 | inactive
21 | O=C1c2ccccc2NC(c2ccc(-c3cccc(Cl)c3)o2)N1O (stereo not drawn) | inactive
22 | O=C(NCc1ccccc1)c1ccc(S(=O)(=O)Nc2cccc(C(F)(F)F)c2)cc1 | inactive

Row | SMILES | activity (percent)
23 | CCOc1ccc(/C=N/NC(=O)CSc2ccccn2)cc1O | inactive
24 | COc1ccccc1C1C(C#N)=C(N)Oc2c1c(-c1ccccc1)nn2-c1ccccc1 (stereo not drawn) | 34.5% (active)
25 | COc1cc(/C=C2/C(=O)ON=C2C)ccc1OCc1ccccc1F | inactive
26 | COC(=O)C1CCN(C(=O)c2cc(=O)[nH]c3ccccc23)CC1 | inactive
27 | CCCCOC(=O)CNc1nnc(SCC(=O)OCC)[nH]c1=O | inactive
28 | Cc1ccc(Sc2cc(N3CCOCC3)nc(-c3ccccc3)n2)cc1 | 55.5% (active)
29 | O=C(Nc1ccc(Cl)cc1)OCc1cc(-c2ccccc2)on1 | inactive
30 | CS(=O)(=O)N(CC(O)Cn1c2ccccc2c2ccccc21)c1cccc2ccccc12 (stereo not drawn) | inactive
31 | COc1cc(/C=C2/C(=O)NN(c3cccc(Cl)c3)C2=O)cc(Br)c1O | 28.5% (active)
32 | COc1ccc(C(C[N+](=O)[O-])n2nc(C)cc2C)cc1 (stereo not drawn) | inactive
33 | CCCCC1S/C(=N/N=C/c2cccs2)NC1=O (stereo not drawn) | inactive
34 | Cc1ccc(SC(CC(=O)c2ccc(C(C)(C)C)cc2)C(=O)O)cc1 (stereo not drawn) | inactive
35 | Nc1ccccc1SC(C[N+](=O)[O-])c1ccccc1 (stereo not drawn) | inactive
36 | COc1cc(Br)cc(/C=N/c2ncn[nH]2)c1O | inactive
37 | Cc1ccsc1/C=N/n1c(=S)[nH]nc(C)c1=O | inactive
38 | COc1ccc(S(=O)(=O)Nc2ccc(O)c(Sc3nc4ccccc4s3)c2)cc1 | inactive
39 | Cc1nn2c(=O)cc(COC(=O)c3ccc(NC(=O)C(C)(C)C)cc3)nc2s1 | inactive
40 | C#CCOc1ccc(/C=C2/C(=O)NN(c3ccccc3)C2=O)cc1OC | inactive
41 | Cc1ccc(Nc2nc(N)nc(CN3CCN(Cc4ccccc4)CC3)n2)cc1Cl | inactive
42 | Nc1cccc(-c2cc(-c3ccccc3)nc(-c3cccc(N)c3)n2)c1 | inactive
43 | COC(=O)Cn1cc(/C=C/[N+](=O)[O-])c2ccccc21 | 38% (active)
